Measured values as given in PubChem BioAssay AID2013 (Sanford-Burnham Center for Chemical Genomics, 2009).
In all, about 290,000 compounds went through this assay and about 370 (0.13%) were called active.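 The calls were made as follows: active = spots per cell inhibited over 60%, with over 100 cells counted and total cytoplasm intensity under 500,000; inconclusive = wells with under 100 cells, flagged as likely toxic; inactive = the rest.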 The list comes from a sample in which actives are over-represented; it also holds similar structures and randomly drawn compounds. Entries with a potency or affinity are not part of this list.

Target: G-protein coupled receptor 55 (Homo sapiens) (UniProt Q9Y2T6)
Experiment: GPR55 antagonists blocking LPI-driven arrestin recruitment, primary screen, imaging, U2OS, beta-arrestin-GFP, LPI agonist (AID 2013);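 also: U2OS cells stably carrying GPR55 and arrestin-GFP stimulated by 5 µM LPI near EC80; imaged beta-arrestin-GFP aggregate spots per cell after agonist stimulation; plate controls were LPI-stimulated DMSO wells for no effect and DMSO wells without LPI for full effect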
Settings: U2OS GPR55 beta-arrestin-GFP translocation imaging, LPI antagonism; at 10 µM; stronger effect = higher value

Sequence of G-protein coupled receptor 55 (Homo sapiens) (Q9Y2T6 whole entry, looked up): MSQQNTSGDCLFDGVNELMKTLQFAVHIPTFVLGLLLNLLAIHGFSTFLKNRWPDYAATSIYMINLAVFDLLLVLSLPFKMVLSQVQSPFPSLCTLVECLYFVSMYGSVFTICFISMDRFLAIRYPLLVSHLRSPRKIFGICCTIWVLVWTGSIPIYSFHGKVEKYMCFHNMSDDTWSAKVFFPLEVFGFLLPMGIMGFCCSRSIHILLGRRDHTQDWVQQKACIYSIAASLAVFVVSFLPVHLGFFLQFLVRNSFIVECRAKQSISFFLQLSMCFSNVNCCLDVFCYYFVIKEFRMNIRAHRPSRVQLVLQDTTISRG

Row | Structure (SMILES) | inhibition
1 | O=C1CSC(c2ccc(Cl)cc2Cl)N1c1ccccn1 (configuration not stated) | 22.4% (inactive)
2 | CCCn1c2c(c(O)c(C(=O)Nc3ncccc3O)c1=O)CCCC2 | -10.6% (inactive)
3 | O=C(COc1cccc(C(F)(F)F)c1)N1CCN(c2ccc(O)cc2)CC1 | -7.2% (inactive)
4 | Cc1ccc(OCc2cn3cccnc3n2)cc1 | 12.3% (inactive)
5 | O=c1[nH]c2ccccc2nc1-c1ccccc1 | 5.1% (inactive)
6 | CC1Cn2c(nc(=O)c3c2NCN(CCc2ccccc2)C3)S1 (configuration not stated) | 3.9% (inactive)
7 | CC(C)=NNc1nc2c(c(=O)[nH]c(=O)n2C)n1CCc1ccccc1 | -4.6% (inactive)
8 | Cc1ccc(-c2nnc(Oc3ccc(NC(=O)c4ccccc4)cc3)c3ccccc23)cc1 | 9.6% (inactive)
9 | CSc1nsc(SC)c1NC(=O)N1CCCCC1 | 3.9% (inactive)
10 | CCCCn1c(NC(C)=O)c(C#N)c2nc3ccccc3nc21 | 17% (inactive)
11 | CCCCC(O)(CCCC)C(=O)NN(C(=O)c1cccnc1Cl)c1ccccc1 | 6.1% (inactive)
12 | Cc1nnc(SCC2=C(C(=O)O)N3C(=O)C(NC(=O)C(C)n4nc(C(F)(F)F)cc4C)C3SC2)s1 (configuration not stated) | 0.4% (inactive)
13 | O=C(Nc1nc(-c2ccc(F)c(F)c2)cs1)c1ccc(OCC2CCCO2)cc1 (configuration not stated) | -5.3% (inactive)
14 | CC(C)CNC(=O)CC(c1ccccc1)c1ccccc1 | -4.4% (inactive)
15 | CC(C)(C)c1ccc(CN(Cc2ccco2)Cc2nnnn2C2CCCC2)cc1 | 19.2% (inactive)
16 | Cc1nnc(-c2cccc(Br)c2)c2cn(-c3ccccc3)nc12 | 9.1% (inactive)
17 | O=C(Nc1ccc2c(c1)OCCO2)NC1(C(F)(F)F)Oc2ccccc2O1 | -14.5% (inactive)
18 | FC(F)(F)COc1ccc(-n2ccnc2)nn1 | -3.5% (inactive)
19 | Cc1ccc(C(C)C)c(OCC(=O)Nc2cccc(S(=O)(=O)NC3=NCCCCC3)c2)c1 | -2.2% (inactive)
20 | CCOC(=O)c1c(NC(=O)C2=C(C)NC(=S)NC2c2ccccc2C(F)(F)F)sc(C)c1C (configuration not stated) | 5.6% (inactive)
21 | Cc1cc(NC(=O)NC2CCCN2S(=O)(=O)c2ccc(Cl)cc2)no1 (configuration not stated) | 8.3% (inactive)
22 | COCCN1C=C(C(=O)OC)C(c2cc3c(cc2Br)OCO3)C(C(=O)OC)=C1 | 1% (inactive)
23 | COc1ccccc1N1CCN(C2=Nc3cccc4cccc2c34)CC1 | 95.5% (active)

Row | Structure (SMILES) | inhibition
24 | CNS(=O)(=O)c1ccc(Oc2ccc(S(=O)(=O)NC)cc2)cc1 | 19% (inactive)
25 | COc1ccc(C2CC(c3ccc(F)cc3)=NN2c2ccccc2)cc1OC (configuration not stated) | 1.5% (inactive)
26 | CC(=O)C1=C(C)NC(SCC(=O)c2ccc(F)cc2)=C(C#N)C1c1ccco1 (configuration not stated) | 16.8% (inactive)
27 | CCOC(=O)c1c(-c2ccccc2)oc2ccc(O)c(CN3CCOCC3)c12 | 34.5% (inactive)
28 | Cc1ccccc1CN(C)CC(=O)Nc1ccccc1Oc1ccccc1 | 52.5% (inactive)
29 | CCCCn1c(NC(=O)c2ccccc2)c(C#N)c2nc3ccccc3nc21 | -12.6% (inactive)
30 | CCCCCCCc1c(C)nc(N2CCOCC2)[nH]c1=O | 3.4% (inactive)
31 | CNC(=O)c1sccc1Oc1ccc(F)cc1[N+](=O)[O-] | 8.2% (inactive)
32 | CN(c1ccccc1)S(=O)(=O)c1ccc(NC(=O)C2CCCCC2C(=O)O)cc1 (configuration not stated) | 45.5% (inactive)
33 | CC(C)=CC(=O)OCc1csc(CC(=O)Nc2ccccc2C)n1 | 8.4% (inactive)
34 | CCCCC(C(=O)NC1CCCC1)N(C(=O)c1snc(C(N)=O)c1N)c1ccc(OCC)cc1 (configuration not stated) | 4.9% (inactive)
35 | CCOc1ccc(-n2nc3c(=O)[nH]nc(C)c3c2C)cc1 | 7.8% (inactive)
36 | Cn1c(=O)c(C(=O)NCCc2ccccc2)c(O)c2ccccc21 | 11.2% (inactive)
37 | COc1cccc2c1OCC(CN1CCN(Cc3ccccc3F)C(CCO)C1)=C2 (configuration not stated) | 8.5% (inactive)
38 | CC(C)CCNc1c(-c2cccs2)nc2ccccn12 | 8.2% (inactive)
39 | CC(=O)Oc1ccc2ccccc2c1C(NC(=O)Cc1ccccc1)c1ccc(Cl)cc1 (configuration not stated) | 3.5% (inactive)
40 | COc1ccc(C(=O)N(CCCO)C(C)C(=O)NC2CCCCC2)cc1OC (configuration not stated) | -11.9% (inactive)
41 | Cc1cccc(N=Nc2c(C)[nH]n(C(N)=S)c2=O)c1C | 10.8% (inactive)
42 | COc1ccc(-c2csc3ncnc(Oc4cccc5ccc(C)nc45)c23)cc1 | 7.8% (inactive)
43 | N=c1n(CC(=O)c2ccc([N+](=O)[O-])cc2)c2ccccc2n1Cc1ccc(Cl)cc1 | 65.4% (active)
44 | O=C(c1ccco1)N1N=C(c2cccs2)CC1c1ccccc1O (configuration not stated) | 39.4% (inactive)
45 | COc1ccc(C(OCC(O)CNCCc2ccccc2)c2ccc(OC)cc2)cc1 (configuration not stated) | 8.1% (inactive)
46 | Clc1ccc(C(c2ccccc2)N2CCNCC2)cc1 (configuration not stated) | 20% (inactive)

Row | Structure (SMILES) | inhibition
47 | CC(C)CCN(Cc1ccco1)S(=O)(=O)c1ccc(-c2ccc(=O)[nH]n2)s1 | 12.8% (inactive)
48 | Cc1ccc(/C=C2/N=C(c3ccccc3)NNC2=O)cc1 | -5.1% (inactive)
49 | COc1ccc(-n2cnnc2SCC(=O)Nc2ccc(C(N)=O)cc2)cc1 | -2.8% (inactive)
50 | N#Cc1c(Cl)nc(SCc2ccccc2)nc1-c1ccccc1 | -1.5% (inactive)
51 | O=C1NCCN(Cc2ccoc2)C1CC(=O)N(CCO)Cc1ccccc1 (configuration not stated) | 1.1% (inactive)
52 | C/C(Cl)=C\CSc1nnc2n(N)c(=O)c3ccccc3n12 | -16.2% (inactive)
53 | O=C(c1cccnc1)N1CCN(C(=O)c2cccc(Cl)c2)CC1 | -12.2% (inactive)
54 | Cc1cc(C)cc(Oc2cc(NC(=O)c3cn(C)nc3C)cc([N+](=O)[O-])c2)c1 | -5.3% (inactive)
55 | O=C(CSc1ccccc1C(=O)N1CCCCC1)NCC1CCCCC1 | 15.6% (inactive)
56 | CCOC(=O)N1CCC(=NNC(=O)Cn2ccc(C(F)(F)F)n2)CC1 | -11.4% (inactive)
57 | Cn1c(C(=O)N[C@@H](Cc2ccccc2)C(=O)NCCC(=O)O)cc2cc(Cl)ccc21 | 2.2% (inactive)
58 | Cc1sc2nc(CC(=O)NN)[nH]c(=O)c2c1C | 6.8% (inactive)
59 | O=C(/C=C/c1cccc(Br)c1)NCC1CCCCC1 | -3.3% (inactive)
60 | Cc1nn(-c2ccccc2)c2[nH]c(=O)c(CNCc3ccc4c(c3)OCO4)cc12 | -26.6% (inactive)
61 | CCS(=O)(=O)c1ccc(-c2csc(-c3ccccc3Cl)n2)c(Cl)c1Cl | -11.1% (inactive)
62 | Cc1ccc(OC(=O)c2ccc(N3CCOCC3)c([N+](=O)[O-])c2)cc1 | 2.8% (inactive)
63 | O=C(O)c1ccc(C2(c3ccc(C(=O)O)cc3)OC(=O)c3ccccc32)cc1 | -10.8% (inactive)
64 | Cc1ccccc1Cn1c(=N)n(CC(=O)c2ccc([N+](=O)[O-])cc2)c2ccccc21 | 11% (inactive)
65 | COc1cccc(NC(=O)COC(=O)C2C3CC4OC(=O)C2C4C3)c1 (configuration not stated) | 2.1% (inactive)
66 | COc1ccccc1NS(=O)(=O)c1cc(N)ccc1N1CCCCC1 | -8.3% (inactive)
67 | Fc1ccc(-c2n[nH]c(=S)c3ccccc23)cc1 | 98% (active)
68 | CCOC(=O)C(C)(C)N(Cc1ccc(Cl)cc1)S(=O)(=O)c1ccc(Cl)c([N+](=O)[O-])c1 | 44.2% (inactive)
69 | Cc1[nH]c(C)c(S(=O)(=O)N2CCCCC2)c1C(=O)N1CCCCC1 | 29.6% (inactive)

Row | Structure (SMILES) | inhibition
70 | Cc1cccc2c1c(N=NC(N)=S)c(O)n2C1OC(CO)C(O)C(O)C1O (configuration not stated) | -13.4% (inactive)
71 | CC1CC(N(C(=O)c2ccc(Cl)cc2)c2ccccc2)c2ccccc2N1C(=O)c1ccco1 (configuration not stated) | 10.9% (inactive)
72 | COc1ccccc1CNC(=O)CSc1nc2ccccc2c(=O)n1CCCN1CCOCC1 | 1.4% (inactive)
73 | NCC(O)COCCC12CC3CC(CC(C3)C1)C2 (configuration not stated) | 5.8% (inactive)
74 | Cc1cc(C)c(NC(=O)c2ccccc2C(=O)c2ccccc2)c(C)c1 | 10.3% (inactive)
75 | COc1ccc(NS(=O)(=O)c2ccc(OC)c(N(C)S(=O)(=O)c3ccc(Cl)cc3)c2)cc1 | 1.4% (inactive)
76 | Cc1nc2c(oc3ccc(Cl)cc32)c(=O)[nH]1 | -10.2% (inactive)
77 | COc1ccccc1OCC(=O)N1CCN(C(=O)COc2ccccc2OC)CC1 | 2.2% (inactive)
78 | COc1ccc(S(=O)(=O)N2CCCCCC2)cc1N(C)S(=O)(=O)c1ccc(Cl)cc1 | 18.7% (inactive)
79 | O=C(O)Cc1cc(I)c(Oc2ccc(O)c(I)c2)c(I)c1 | 6.9% (inactive)
80 | COC(CNC(=O)c1ccc2c3c(onc13)-c1ccccc1C2=O)OC | 99.4% (active)
81 | CC(C)(C)c1ccc(O)c(N=Cc2cc3c(cc2[N+](=O)[O-])OCO3)c1 | -3.2% (inactive)
82 | c1ccc(CN2CCC(Nc3nc(-c4ccccc4)nc4ccccc34)CC2)cc1 | 31% (inactive)
83 | Cc1ccc(C(=O)N/C(=C/c2ccco2)C(=O)N2CCCCC2)cc1 | -6.4% (inactive)
84 | CC(=O)Nc1ccc(S(=O)(=O)NCC(=O)OCC(=O)N2CCc3ccccc32)cc1 | -1.9% (inactive)
85 | CCOC(=O)c1cc(C#N)c(Oc2cccc(C(F)(F)F)c2)nc1-c1ccccc1 | 10% (inactive)
86 | COCCCNC(=O)c1ccc2c3c(onc13)-c1ccccc1C2=O | 84.1% (active)
87 | Cc1ccc2cccc(Oc3ncnc4scc(-c5ccccc5)c34)c2n1 | 77.9% (active)
88 | O=C(NCc1ccccc1Cl)c1ccc2c(c1)SC1=NS(=O)(=O)CCN12 | -9.3% (inactive)
89 | O=C1Nc2ccccc2N(O)N1c1ccc(S(=O)(=O)N2CCCCCC2)cc1 | 7.8% (inactive)
90 | CC(=O)Nc1ccc(C2(c3ccc(NC(C)=O)cc3)C(=O)Nc3ccccc32)cc1 | 10.2% (inactive)
91 | Cc1cc(/C=C2\SC(=O)N(C)C2=O)c(C)n1-c1ccc(S(N)(=O)=O)cc1 | 5% (inactive)
92 | Nc1ccc(C2(c3ccc(N)cc3)OC(=O)c3ccccc32)cc1 | 4% (inactive)
